# HTR5A inv ag: inverse agonist of human HTR5A in OPRM1-OPRD1 counter-screen; HTR5A cell line, luminescence, inverse agonism; inhibition, % at 9.3 µM; hit rate 0.083% among 340,000; AID 504634; in the data active means inhibition mostly above about 23%, no sharp cut-off; inactive means mostly below about 18%;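 further: 0% = cells with DMSO and 100% = no-cell wells with DMSO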
# HTR5A ag ctr: counter-screen for OPRM1-OPRD1 agonists: human HTR5A agonism; HTR5A agonist assay, luminescence, cell-based; hit rate 0.61% among 340,000; activation, % at 9.3 µM; P47898; in the data active means activation mostly above about 9.5%, no sharp cut-off; inactive means mostly below about 7.6%;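 further: 0% = cells with vehicle only and 100% = reference agonist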
# MOR-DOR inv ag: inverse agonist of human OPRM1-OPRD1 heterodimerization; P35372+P41143; cell-based MOR-DOR heterodimer luminescence, inverse agonism; inhibition, % at 9.3 µM; hit rate 0.21% among 340,000; in the data active means inhibition above about 22%, passing the limit was not always enough;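 further: 0% = cells with DMSO and 100% = wells without cells with DMSO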
# Target sequence (P35372 whole entry, looked up): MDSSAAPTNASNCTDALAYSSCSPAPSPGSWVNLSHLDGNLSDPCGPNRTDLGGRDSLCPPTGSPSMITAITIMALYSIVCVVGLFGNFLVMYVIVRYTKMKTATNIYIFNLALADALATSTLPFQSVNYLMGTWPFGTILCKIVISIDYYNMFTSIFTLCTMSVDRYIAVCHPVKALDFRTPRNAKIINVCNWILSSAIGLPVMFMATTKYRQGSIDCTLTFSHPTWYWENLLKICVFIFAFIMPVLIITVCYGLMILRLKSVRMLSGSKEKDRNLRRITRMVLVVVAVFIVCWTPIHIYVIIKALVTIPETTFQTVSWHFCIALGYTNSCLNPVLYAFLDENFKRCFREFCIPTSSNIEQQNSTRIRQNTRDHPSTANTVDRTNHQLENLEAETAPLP
# Target sequence (P41143 whole entry, looked up): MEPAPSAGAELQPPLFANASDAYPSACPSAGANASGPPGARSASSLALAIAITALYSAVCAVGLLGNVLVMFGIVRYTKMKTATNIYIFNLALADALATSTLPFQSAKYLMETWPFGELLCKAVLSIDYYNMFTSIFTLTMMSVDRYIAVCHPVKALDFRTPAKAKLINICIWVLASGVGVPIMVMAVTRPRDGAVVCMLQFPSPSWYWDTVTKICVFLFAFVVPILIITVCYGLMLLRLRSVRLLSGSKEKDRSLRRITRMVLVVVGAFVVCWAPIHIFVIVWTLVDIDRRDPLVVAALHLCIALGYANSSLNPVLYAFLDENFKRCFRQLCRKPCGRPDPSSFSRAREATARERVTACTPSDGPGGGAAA
# MOR-DOR ag: agonists of human mu-delta opioid receptor heterodimerization; P35372+P41143; hit rate 0.3% among 340,000; cells, OPRM1-OPRD1 heterodimerization, luminescence; AID 504326; activation, % at 9.3 µM; in the data active means activation above about 18%;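 further: 0% = vehicle-treated cells and 100% = reference agonist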
# MOR-DOR inv conf: confirmation of human OPRM1-OPRD1 heterodimerization inverse agonists. cells expressing OPRM1/OPRD1 heterodimer, luminescence. AID 504900. hit rate 20% among 580. inhibition, % at 9.3 µM. shares compounds with MOR-DOR inv ag; in the data active means inhibition above about 32%;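 further: 0% = cells with DMSO and 100% = wells lacking cells with DMSO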
# HTR5A inv ctr2: inverse agonist of human HTR5A in OPRM1-OPRD1 counter-screen. shares compounds with MOR-DOR inv ag. HTR5A-expressing cells, luminescence, inverse agonism. inhibition, % at 9.3 µM. 580 tested, under 10 active. AID 504914; call rule not given here;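 further: 0% = cells with DMSO and 100% = no-cell wells with DMSO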
# * marks the source's active call; other numbers are inactive results; i = inactive; / = no result given. Hits are enriched below; roughly 1.1% of the tested compounds scored in any of these assays.
SMILES,HTR5A inv ag,HTR5A ag ctr,MOR-DOR inv ag,MOR-DOR ag,MOR-DOR inv conf,HTR5A inv ctr2
Cc1cc(C)n2nc(SC(C)C(=O)N3CCOCC3)nc2n1 (stereo unspecified),7.1,1.4,36.9*,-5.7,-16.5,3.0
CCCN1CCC(=O)N([C@H](COc2ccccc2)Cc2ccccc2)CC1,-1.3,3.2,2.6,-0.5,/,/
O=S1(=O)N=C(N=Nc2c(O)[nH]c3ccccc23)c2ccccc21,16.5,-1.8,24.6*,-3.6,-4.1,5.0
O=C(CN=C1NS(=O)(=O)c2ccccc21)OCC(=O)c1cc(F)ccc1F,11.0,-2.7,29.8*,-5.9,7.4,45.7*
Cc1ccc(CCNC(=O)C2CCC(=O)N2Cc2ccc(F)cc2)cc1 (stereo unspecified),6.5,-1.7,4.8,-1.0,/,/
COc1cc(OC)cc(C(=O)NNC(=S)Nc2ccc(S(N)(=O)=O)cc2)c1,-16.2,3.8,34.0*,-7.0,-1.6,-7.4
Cn1cccc1C(C#N)c1cccc(F)c1C#N (stereo unspecified),14.5,-2.7,36.7*,-7.2,9.4,6.0
COc1ccc2nc(C)cc(N/N=C/c3cccc(OC)c3O)c2c1,-7.5,2.0,-19.8,4.0,/,/
CCN1CCN(C(=O)CN2C(=O)COc3ccc(C)cc32)CC1,12.1,-4.0,12.2*,-1.5,i,-18.9
COc1cc(/C=N/Nc2ccc(F)cc2F)cc(OC)c1O,13.0,-3.5,32.2*,-6.2,-12.5,1.5
S=C(NCc1ccncc1)Nc1cccc(Cl)c1,-2.8,2.9,0.1,0.0,/,/
Cc1ccc(C)c(N2CCN(C(=S)Nc3ccc4nc(N5CCOCC5)cc(C)c4c3)CC2)c1,15.7,-6.3,-32.2,4.9,/,/
O=CN1Cc2[nH]c3ccccc3c2N(c2ccc(Cl)cc2)C1=O,-8.4,2.7,44.3*,-8.8,16.1,-2.7
Cc1oc2ccc(O)cc2c1C(=O)c1ccc([N+](=O)[O-])cc1,-30.4,3.4,-23.2,4.3,/,/
CCC1Nc2ncnc(N3CCN(c4ccccc4)CC3)c2N(Cc2ccc(C)cc2)C1=O (stereo unspecified),36.1,-16.4,50.0*,-10.9,35.6*,56.0*
COc1ccc(/C=C(/NC(=O)c2ccc(OC)cc2)C(=O)NCCc2c[nH]c3ccccc23)cc1,3.8,-1.4,17.1,-2.9,/,/
O=C(C1CCCCC1)N1CCN(c2ccnc3cc(Cl)ccc23)CC1,14.1,2.5,1.0,-0.2,/,/
Cc1cc(-c2nn(-c3ccccc3F)cc2CN2CCC(C(N)=O)CC2)c(C)s1,4.4,-1.1,3.1,-0.6,/,/
Cc1ccc(CNC(=O)C2CCC(=O)N(CC3CCCCC3)C2)o1 (stereo unspecified),6.7,-4.6,11.3,-1.6,/,/
ON(CCc1ccncc1)Cc1ccccc1,3.9,-1.1,44.0*,-8.3,4.4,-22.0
Cc1cc(NC(=O)CSCC(=O)OCC(=O)c2cccc(Br)c2)no1,20.4,-8.3,26.8*,-6.5,-34.5,6.6
CCCOc1ccc(/C=C/C(=O)NC2CCCCC2)cc1,26.4,-2.9,-21.3,3.9,/,/
CC(=O)N(/N=C1\Sc2ccccc2C1=O)c1ccccc1C,35.4,-16.1,51.4*,-10.4,-199.6,-5.6
COc1ccc(-c2csc3ncnc(N4CCN(c5cccc(C)c5C)CC4)c23)cc1,-7.4,0.6,40.0*,-7.4,-175.8,-10.6
COc1ccc(S(=O)(=O)NNc2nc(C)cc(C)n2)cc1[N+](=O)[O-],0.1,1.9,45.5*,-8.2,54.5*,2.3
SMILES,HTR5A inv ag,HTR5A ag ctr,MOR-DOR inv ag,MOR-DOR ag,MOR-DOR inv conf,HTR5A inv ctr2
Cc1cc(-n2nc3ccccc3n2)c(O)c([N+](=O)[O-])c1,4.6,7.0,25.8*,-4.7,-17.5,19.2
CCc1cccc(C)c1NC(=S)NCc1ccccc1,-18.2,10.5,-9.3,1.4,/,/
COc1ccccc1NS(=O)(=O)c1ccc(C)c(C(=O)NCc2cccnc2)c1,0.9,-0.3,-3.4,0.8,/,/
CC(=O)N(/N=C1\Sc2ccccc2C1=O)c1ccccc1,27.9,-6.0,33.6*,-8.1,-57.5,-13.6
CC(=O)OCC1(C)CN(c2ccccc2)N(C(=O)c2ccc(F)cc2)C1=O (stereo unspecified),1.2,-0.5,44.3*,-6.1,27.4,-9.4
Cn1nnc(NC(=S)NC(=O)c2cccc3c(Br)cccc23)n1,17.8,-4.4,33.1*,-6.2,-4.3,-4.9
CCCCNc1nc2c(S(=O)(=O)c3ccccc3)nnn2c2ccccc12,-29.4,-0.5,-2.9,0.5,/,/
CSc1cccc(NS(=O)(=O)c2cn(C)cn2)c1,12.3,-1.7,8.3,-1.6,/,/
C(=N/Nc1nc(-c2ccccc2)cc(-c2ccccc2)n1)/c1cccnc1,14.1,3.8,-15.5,2.9,/,/
c1ccc(C2OC3c4cccc5cccc(c45)C3N2c2ccccc2)cc1 (stereo unspecified),9.2,-3.5,38.0*,-7.6,-40.6,-2.3
COc1ccc(NC(=O)C(=O)NCC2CCCN2S(=O)(=O)c2cc(C)ccc2C)cc1 (stereo unspecified),2.0,-0.7,9.7,-1.9,/,/
COc1cccc(C(=O)OCC(=O)c2ccc(S(=O)(=O)N3CCCCC3)cc2)c1OC,8.4,-2.8,30.1*,-4.7,-30.6,6.9
CCCCNC(=S)NNC(=O)c1cc(-c2ccncc2)nc2ccccc12,22.8,-5.3,33.5*,-6.5,-290.2,-8.6
Cc1cc(C(=O)Nc2ncn(Cc3ccc(F)cc3)n2)ccc1[N+](=O)[O-],16.6,-2.2,-14.1,2.8,/,/
O=c1c2c3c(sc2n2cnnc2n1Cc1ccccc1)CN(Cc1ccccc1)CC3,22.0,-7.5,33.7*,-6.2,-37.2,-27.0
O=S(=O)(Nc1cccc2ncccc12)c1cccs1,20.9,-9.7,47.5*,-9.6,-195.8,-13.3
CCCn1c(CCC(=O)Nc2ccccc2Cc2ccccc2)nc2cc(S(=O)(=O)N3CCOCC3)ccc21,-14.0,5.4,20.9,-4.2,/,/
Cc1ccc(C(C)C)cc1NC(=O)Nc1ccc([N+](=O)[O-])cc1,-7.9,2.2,-14.3,2.8,/,/
S=C1NCCc2ccccc2C1c1ccccc1Cl (stereo unspecified),-27.4,-1.9,44.1*,-8.8,4.9,10.1
COC(CNC(=O)CN1CCN(Cc2ccc(F)cc2Cl)C1=O)OC,-16.0,4.3,6.5,-1.3,/,/
CCCN(CCC)C(=O)CSc1nc2n[nH]c(C)c2c(=N)n1-c1ccc(OCC)cc1,-9.5,3.2,1.2,-0.2,/,/
c1ccc(-c2ccc(CN3C[C@@H]4C(c5ccccc5)C5(c6cccnc6)CC4(C5)[C@H]3c3ccccc3)cc2)cc1 (stereo partly specified),-22.3,2.8,-1.5,0.3,/,/

# Source: PubChem BioAssay (The Scripps Research Institute Molecular Screening Center)
